{"source": "ChEMBL document CHEMBL4513216", "about": "“Probing the Open Global Health Chemical Diversity Library for Multistage-Active Starting Points for Next-Generation Antimalarials” (ACS Infect Dis, 2020)", "note": "Hit rate of the full screen: of about 69,000 compounds, about 8,600 (12%) showed an effect of 50% or more. The full list was thinned out, with strong results kept by preference.", "data": [{"test_system": "Plasmodium berghei", "test": "Screen against P. berghei liver stage (PbLuc), transformed with Luciferase, at 10uM", "format": "functional, HepG2", "settings": "tested at 10 uM", "units": {"INHIBITION": "%"}, "values": [{"compound": "COCCc1noc(CN2CCCC2Cn2nc(C)cc2C)n1", "note": "(centres undefined)", "INHIBITION": 1.75}, {"compound": "CCN1CCOCC12CCN(C(=O)C1CCC1)CC2", "INHIBITION": -22.1}, {"compound": "CCN(C)c1nccc(N2CCN[C@H]3CS(=O)(=O)C[C@H]32)n1", "INHIBITION": 40.9}, {"compound": "CC(C)(C)SCC(=O)NCCc1csc(N2CCCC2)n1", "INHIBITION": 78.2}, {"compound": "O=C(NCC1Cn2nnc(-c3ccncc3)c2CO1)c1ccc[nH]1", "note": "(centres undefined)", "INHIBITION": 31.4}, {"compound": "Cc1cc(F)ccc1C(=O)N1CCN(C)C2(CCC(=O)N(C)CC2)C1", "note": "(centres undefined)", "INHIBITION": 25.8}, {"compound": "CN(Cc1ccco1)C(=O)CN1CCCCC1Cn1cncn1", "note": "(centres undefined)", "INHIBITION": 7.67}, {"compound": "N#Cc1ccsc1NC(=O)CN1CCn2c(nnc2C2CC2)C1", "INHIBITION": 23.4}, {"compound": "O=c1[nH]c2ncccc2n1C1CCNCC1", "INHIBITION": -6.18}, {"compound": "CN(Cc1nc2c(cnn2C)c(=O)[nH]1)Cc1ccco1", "INHIBITION": -5.07}, {"compound": "CCCSCC(=O)N1C[C@H]2CC[C@@H](C1)N(Cc1ccccn1)C2=O", "INHIBITION": 35.9}, {"compound": "CCc1cnc(CNC(=O)NC2CCN(C3CCCC3)CC2)s1", "INHIBITION": -104}, {"compound": "CC(C)Cc1noc(CN(C)C(=O)CCNC(=O)c2ccccc2F)n1", "INHIBITION": 51.5}, {"compound": "Cn1cnnc1C1CCCN(C(=O)NCc2ccccc2)C1", "note": "(centres undefined)", "INHIBITION": -33.7}, {"compound": "O=C1CCCC2=Nc3nonc3NC(c3ccc(F)cc3F)C12", "note": "(centres undefined)", "INHIBITION": -37.6}, {"compound": "CCn1c(C)nnc1SCCNc1cc(N2CCOCC2)ncn1", "INHIBITION": 14}, {"compound": "Cc1nc(C)n(CC2CN(CC(=O)Nc3nccs3)CCO2)n1", "note": "(centres undefined)", "INHIBITION": 30.1}, {"compound": "CCc1cnc(CNC(=O)N2CCCC(c3ncc[nH]3)C2)s1", "note": "(centres undefined)", "INHIBITION": 40.6}, {"compound": "Fc1ccc2[nH]c(C3CCCN3Cc3c[nH]cn3)nc2c1", "note": "(centres undefined)", "INHIBITION": 42.6}, {"compound": "CN(Cc1nc2ccccc2s1)C1CCCN(c2cccnn2)C1", "note": "(centres undefined)", "INHIBITION": 24.7}, {"compound": "O=C(Cn1cc(-c2ccccc2)ncc1=O)Nc1nccs1", "INHIBITION": -13.6}, {"compound": "Oc1nc(C2CC2)nc2c1nnn2C1CCN(Cc2ccoc2)CC1", "INHIBITION": 12.25}, {"compound": "CCC1CCCN(Cc2nc3ccccc3c(=O)[nH]2)C1", "note": "(centres undefined)", "INHIBITION": 67.5}, {"compound": "CCc1ccc(C(=O)NC2CCc3nc(C)cn3C2)o1", "note": "(centres undefined)", "INHIBITION": 2.75}, {"compound": "Oc1nc(N2CCCC2)nc2c1CCN(Cc1ccsc1)CC2", "INHIBITION": 61.7}, {"compound": "CCC(C)Sc1nncn1-c1ccc(OC)nc1", "note": "(centres undefined)", "INHIBITION": -30.5}, {"compound": "CC(C)CNC(=O)CN1C=Nc2ccccc2S1(=O)=O", "INHIBITION": 56.1}, {"compound": "Cc1cnc(N2CC[C@@H]3O[C@@H](COCc4ccccn4)CC[C@@H]32)nc1", "INHIBITION": 41.6}, {"compound": "CCc1cnc(N2CCc3cc(C(=O)NC)c(N(C)C)nc3CC2)nc1", "INHIBITION": 81}, {"compound": "CSc1ccc(C(CN)N2CCc3sccc3C2)cc1", "note": "(centres undefined)", "INHIBITION": 66.3}, {"compound": "Cc1cc(CN(C)Cc2cc3c(cc2OC(F)F)OCO3)on1", "INHIBITION": -19.9}, {"compound": "CC(C)(CO)N1CCN(S(=O)(=O)CCCF)CC1", "INHIBITION": -15.565}, {"compound": "O=C(c1cc[nH]n1)N1CCCC1c1cncc(CN2CCOCC2)n1", "note": "(centres undefined)", "INHIBITION": 11.8}, {"compound": "O=C(Cc1ccccc1)N1CCC2(CC1)CC(Nc1cnccn1)CO2", "note": "(centres undefined)", "INHIBITION": 31.5}, {"compound": "O=C(NCCNS(=O)(=O)N1CCCCCC1)c1ncccc1O", "INHIBITION": -13.6}, {"compound": "Cc1cccc(SC2CCN(C(=O)CCCS(N)(=O)=O)CC2)c1", "INHIBITION": 32.8}, {"compound": "CNC(=O)NC1CC2(CCNCC2)c2ccc(C)cc21", "note": "(centres undefined)", "INHIBITION": 63}, {"compound": "O=c1c2cn[nH]c2nc(SCCN2CCOCC2)n1-c1ccccc1", "INHIBITION": 21.5}, {"compound": "CC1c2ncc(COCc3ccccn3)n2CCN1C1CCCC1", "note": "(centres undefined)", "INHIBITION": 37.8}, {"compound": "Cc1cc(C[C@@H]2COC[C@H]2NCc2ccc(C)c(C)c2)on1", "INHIBITION": 1.5}, {"compound": "CC(C)(C)c1ccc(C2(C(=O)NCCS(N)(=O)=O)CC2)cc1", "INHIBITION": 68.5}, {"compound": "CC(C)c1noc(CCCC(=O)N2CCC(Cc3cccnc3)CC2)n1", "INHIBITION": 27.1}, {"compound": "CCn1c(Cn2cncn2)nnc1C1CCN(CCN)CC1", "INHIBITION": 43.8}, {"compound": "CC(=O)c1ccccc1-c1nc(CC2CCN(C)CC2)no1", "INHIBITION": 24.7}, {"compound": "COc1cc2c(cc1CNC(=O)Cc1cc(C)[nH]n1)OC(C)C2", "note": "(centres undefined)", "INHIBITION": 46.6}, {"compound": "COc1ccc(-c2nc(CN3CCCS3(=O)=O)co2)cc1", "INHIBITION": -91.4}, {"compound": "CC1CCN(Cn2nc(-c3ccc(F)cc3)oc2=O)CC1", "INHIBITION": 9.25}, {"compound": "O=C1CCC2(CCN(Cc3ccc(F)cc3)CC2)N1Cc1ccccc1", "INHIBITION": 46.6}, {"compound": "Cc1nc(-c2noc3ccc(C(=O)NCCN4CCOCC4)cc23)co1", "INHIBITION": 63}, {"compound": "CCOC(=O)C1(Cc2ccc(Cl)cc2)CCN(Cc2ncc[nH]2)CC1", "INHIBITION": 82.1}, {"compound": "CC(=O)N1CCN(C(=O)c2ccc3ccn(C)c3c2)CC1", "INHIBITION": 63.3}, {"compound": "CC(c1nc(C2CC2)no1)N1CCN(Cc2nnc(C3CC3)o2)CC1", "note": "(centres undefined)", "INHIBITION": -51.5}, {"compound": "NC(=O)C1(CNC(=O)CCc2ccc(Cl)s2)CCOCC1", "INHIBITION": 13.8}, {"compound": "c1ccc(CCCN2CCCN(c3ncnc4[nH]ccc34)CC2)cc1", "INHIBITION": 52.7}, {"compound": "O=C(CCn1cncn1)NC1(c2cccc(Br)c2)CCC1", "INHIBITION": 33.5}, {"compound": "COc1cc(O)ccc1CN1CCN(C2CCc3ccccc3C2)CC1", "note": "(centres undefined)", "INHIBITION": 37.6}, {"compound": "CN(C)c1ncccc1CNC(=O)NCC(c1cccs1)N(C)C", "note": "(centres undefined)", "INHIBITION": 23.2}, {"compound": "CC(C)[C@H]1CN(C(=O)CO)C[C@@H]1N(C)C", "INHIBITION": 14}, {"compound": "COc1ccc(CNCC(C)Oc2ccccn2)cc1Cl", "note": "(centres undefined)", "INHIBITION": 17}, {"compound": "CSCC[C@H](NC(=O)N1CCC(Cc2ccccc2)CC1)C(=O)O", "INHIBITION": 20}, {"compound": "COc1ccc(NC(=O)c2ccc[nH]2)c(N2CCN(C(C)=O)CC2)n1", "INHIBITION": 6.8}, {"compound": "CC(C)c1nnc(CN2CCCc3ccc(S(N)(=O)=O)cc32)o1", "INHIBITION": -7.93}, {"compound": "Cc1ccc(CN2CC[C@H]3OCC[C@@H](C(=O)NC4CC4)[C@@H]3C2)o1", "INHIBITION": 23.9}, {"compound": "COc1ccc(Cl)cc1CC(=O)N1CCN(CCO)CC1", "INHIBITION": 38.1}, {"compound": "COc1cccc(C(=O)N2CCN(C(=O)CCCc3cn[nH]c3)CC2)c1", "INHIBITION": 65.6}, {"compound": "CN(Cc1cccnc1)CC1(O)CCCN(CC(C)(C)C)C1=O", "note": "(centres undefined)", "INHIBITION": 44.7}, {"compound": "O=C(O)COc1ccccc1CN1CCCC1c1cnccn1", "note": "(centres undefined)", "INHIBITION": 47.2}, {"compound": "CCCc1nc(N2CCCN(c3ccncc3)CC2)c2cnn(C)c2n1", "INHIBITION": 39.1}, {"compound": "O=C(CN1CCCC1c1cccs1)N1CCc2sccc2C1", "note": "(centres undefined)", "INHIBITION": 19.2}]}]}
